In PubChem BioAssay (NCI) one finds growth data, which are given here for 40 molecules.

Several values for one entry are separate records, joined by “and”; a condition that tells them apart may be missing. Identical values can stand only once. This is part of a sample that, as a whole, favours compounds with a hit. Of some 83,000 tested, about 20% had one in any assay.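 Cells were grown in 96-well plates and exposed to the test compound at a single concentration for 48 hours; results are reported as percent growth, with values below 10 considered active.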 Unmarked numbers belong to inactive results. Activity calls are given as the source filed them.

The test deals with MDA-MB-468 breast. The experiment in a line: NCI-60 one-dose screen, 48 h (100 = growth as untreated, 0 = no growth, -100 = all killed). The conditions noted are these: 10 µM unless noted.
Turning to `C=CCn1c(SCC(=O)Nc2cccc(C(=O)/C=C/c3ccc(Br)cc3)c2)nc2ccccc2c1=O`, the growth is 99.6%. As to `O=S(=O)(NCCCNc1nccc(-c2[nH]c(-c3ccccc3)nc2-c2ccc(F)c(O)c2)n1)c1ccc(C(F)(F)F)cc1`, the growth was -8.61% (active). For `O=C1OC2C(I)C3CC2C1C3c1ccccc1` (stereo not given), the growth is 91.5%. As for `C=C1C(=O)O[C@H]2[C@H]1CC/C(COC(=O)NCc1ccc(Cn3c(=O)sn(CCI)c3=O)cc1)=C\CC[C@@]1(C)O[C@@H]21`, the growth was -37.1% (active). Consider `N#Cc1ccc(N2Cc3cc(Cl)ccc3OC3=C2C(=O)N(Cc2ccc(F)cc2)C3=O)cc1`, for which the growth was -68.2% (active).

Take `CC[C@]1(O)CC2CN(CCc3c([nH]c4ccccc34)[C@@](C(=O)OC)(c3cc4c(cc3OC)N(C=O)[C@H]3[C@@](O)(C(=O)OC)[C@H](OC(C)=O)[C@]5(CC)C=CCN6CC[C@]43[C@@H]65)C2)C1` (stereo not given in full): the growth is 10.4%. The same measure for `CC(C)=CCc1cc(O)cc2c1OC(C=C(C)C)C1=C2C(=O)C2=C(NCCS2(=O)=O)C1=O` (stereo not given): -27% (active).

With `O=c1[nH]c(-c2ccccn2)nc2sc3c(c12)CCCCC3`, the growth is 50%. Turning to `N#C/C(=N\Nc1ccc(Cl)cc1)C(=O)Nc1cc(-c2ccccc2)nn1-c1ccccc1`, the growth is 7.6% (active). Take `N#Cc1ccc(OCc2nc(N)nc(N)c2-c2ccc(Cl)c(Cl)c2)cc1`: the growth was 35.4%. `COC(=O)c1nc(-c2ccccc2)oc1S(=O)(=O)N(C)CCO`: the growth is 6.31% (active).

Take `Cc1nc2ccccc2c(/C=C/c2ccc(C(F)(F)F)cc2)c1C(=O)/C=C/c1ccccc1`: the growth is -51% (active). Consider `COc1c(B(O)O)cccc1-c1nc2ccc3n[nH]c(F)c3c2c2c1CCCC2`, for which the growth is 71.9%. Turning to `COc1ccc(/C=C(\C#N)c2ccc([N+](=O)[O-])cc2)c2ccccc12`, the growth is 84.7%. Next, `O=c1[nH]cnc2c1C(c1ccc(Br)cc1)c1sc3c(F)cccc3c1O2` (stereo not given): 105%; `Cc1ccc(NC(=O)c2ccc(CN3CCN(C)CC3)cc2)cc1Nc1nccc(-c2cccnc2)n1`: 70.9% and 73.4%; `CC(=O)O[C@@H]1CCN2C(=O)N(C)c3ccccc3[C@@H]2C1`: 126%. `c1c(-c2cc(C3CC3)[nH]n2)n[nH]c1C1CC1`: the growth was 95.4%. On to `COc1cccc(-c2nn(-c3ccccc3)cc2-c2ccnc(NCCCNC(=O)c3cccc(C(F)(F)F)c3)c2)c1`, for which the growth was 17.3%. For `COc1ccc(C2=Nc3c(C)nn(-c4ccccc4)c3NC(c3ccc(Oc4ccnc5cc(Cl)ccc45)c(OC)c3)C2)cc1` (stereo not given), the growth was 80.3%. For the molecule `N#Cc1c(-c2cccc([N+](=O)[O-])c2)nc(SCC(=O)c2ccc(Cl)cc2)[nH]c1=O`, the growth is 110%. Consider `Nc1nc2ccccc2c2c(=O)c3cc(F)ccc3sc12`, for which the growth is -27.2% (active). Regarding `CC[C@@]12C=CCN3CC[C@]4(c5cc(NC(=O)COc6cc(OCC(=O)Nc7cc8c(cc7OC)N(C)[C@H]7[C@@](O)(C(=O)OC)[C@H](OC(C)=O)[C@]9(CC)C=CCN%10CC[C@]87[C@@H]%109)cc7oc(-c8ccccc8)cc(=O)c67)c(OC)cc5N(C)[C@@H]4[C@](O)(C(=O)OC)[C@H]1OC(C)=O)[C@H]32`, the growth was 72%.

Turning to `CCCC(=O)NC(c1ccc2c(c1)OCO2)c1cc(Cl)c2cccnc2c1O` (stereo not given), the growth is 7.89% (active).

As to `CC1Cc2c(Cl)ncnc2N(C)c2ccc(F)cc21` (stereo not given), the growth is 64.5%. For the molecule `CCCC(=O)OCC1OC(n2cnc3c(=S)nc(N)[nH]c32)C(OC(=O)CCC)C1OC(=O)CCC` (stereo not given), the growth was 47.7%.

Turning to `CC(C)(C)OC(=O)NCc1ccc(CNc2c([N+](=O)[O-])cnc3ccccc23)cc1`, the growth is 22.2%.

In the case of `O=C(Nc1cccc(-n2ccc3c(NC(=O)c4ccccc4)nccc32)c1)Nc1cc(C(F)(F)F)cc(C(F)(F)F)c1`, the growth was 7.42% (active). `Cc1ccc(S(=O)(=O)NCCCNc2nccc(-c3c(-c4cccc(F)c4)nc4occn34)n2)cc1`: the growth was 55.6%. For the molecule `Fc1cc(-c2ncc(-c3cc(F)c(F)c(F)c3)c(NC3CCCCCC3)n2)cc(F)c1F`, the growth is 99%. As to `CCCCCCCCCN(CCCCCCCCC)C(C)C(=O)c1ccc2cc(Br)c3ccccc3c2c1` (stereo not given), the growth was 99.2%. The same measure for `CCCCCCCCCOc1c(OC)cc(C2CC(=O)Nc3c2c(C)nn3-c2nc3ccccc3[nH]2)cc1OC` (stereo not given): -55.6% (active); for `N#Cc1c(NC(=O)NCc2ccccc2)sc2c1CCCC2`: -33.5% (active).

Turning to `C=CCOC(=O)C(=O)OCC=C`, the growth was 104%. Regarding `O=C(NCc1cccnc1)/C(=C\c1ccc(Br)cc1)S(=O)(=O)c1ccccc1`, the growth was -58.9% (active).

As for `CCCNC(=O)c1cn2ncnc(Nc3cc(C(=O)NC4CC4)ccc3C)c2c1C`, the growth was 73%.

Regarding `COC(=O)CC[C@@H](C)[C@H]1CC[C@H]2[C@@H]3CC[C@@H]4C[C@H](O)CC[C@]4(C)[C@H]3C[C@H](O)[C@]12C`, the growth was 103%. Regarding `Cn1nnnc1-c1ccc(N)cc1`, the growth is 117%. Take `C=CCn1c(SCC(=O)Nc2cccc(C(=O)/C=C/c3ccc(Cl)cc3)c2)nc2ccccc2c1=O`: the growth was 107%.

With `CC(C)(C)c1cc(-c2nc3ccc(N4CCN(S(C)(=O)=O)CC4)cc3[nH]2)cc(C(C)(C)C)c1O`, the growth is 96.1%.
